The values that follow come from publication PMC12529666, “Dysregulation of AGO2-miRNA dynamics underlies the AGO2-associated Lessel–Kreienkamp syndrome”.

To fix the notation:
B1: GCGTTCCA (ssRNA)
RNA 1: GAGUUCUACAGUCCGACGAUCCCAACGCGUUCCACACCUGGAAUUCUCGGGUGCCAA
RNA 2: UGGAGUGUGACAAUGGUGUUUG
DNA 1: GATCGTCGGACTGTAGAACTC
DNA 2: TTGGCACCCGAGAATTCCA
modifications: constant regions annealed to DNA blockers; guide miR-122 5' phosphate
B2: ACGCCTTA (ssRNA)
RNA 1: GAGUUCUACAGUCCGACGAUCCCAACACGCCUUACACCUGGAAUUCUCGGGUGCCAA
RNA 2: UGGAGUGUGACAAUGGUGUUUG
DNA 1: GATCGTCGGACTGTAGAACTC
DNA 2: TTGGCACCCGAGAATTCCA
modifications: constant regions annealed to DNA blockers; guide miR-122 5' phosphate
B3: GCATTCTA (ssRNA)
RNA 1: GAGUUCUACAGUCCGACGAUCCCAACGCAUUCUACACCUGGAAUUCUCGGGUGCCAA
RNA 2: UGGAGUGUGACAAUGGUGUUUG
DNA 1: GATCGTCGGACTGTAGAACTC
DNA 2: TTGGCACCCGAGAATTCCA
modifications: constant regions annealed to DNA blockers; guide miR-122 5' phosphate
B4: ATATTCTA (ssRNA)
RNA 1: GAGUUCUACAGUCCGACGAUCCCAACAUAUUCUACACCUGGAAUUCUCGGGUGCCAA
RNA 2: UGGAGUGUGACAAUGGUGUUUG
DNA 1: GATCGTCGGACTGTAGAACTC
DNA 2: TTGGCACCCGAGAATTCCA
modifications: constant regions annealed to DNA blockers; guide miR-122 5' phosphate
B5: ACATTCCG (ssRNA)
RNA 1: GAGUUCUACAGUCCGACGAUCCCAACACAUUCCGCACCUGGAAUUCUCGGGUGCCAA
RNA 2: UGGAGUGUGACAAUGGUGUUUG
DNA 1: GATCGTCGGACTGTAGAACTC
DNA 2: TTGGCACCCGAGAATTCCA
modifications: constant regions annealed to DNA blockers; guide miR-122 5' phosphate
B6: ATATCTTA (ssRNA)
RNA 1: GAGUUCUACAGUCCGACGAUCCCAACAUAUCUUACACCUGGAAUUCUCGGGUGCCAA
RNA 2: UGGAGUGUGACAAUGGUGUUUG
DNA 1: GATCGTCGGACTGTAGAACTC
DNA 2: TTGGCACCCGAGAATTCCA
modifications: constant regions annealed to DNA blockers; guide miR-122 5' phosphate
B7: ACGCTCTA (ssRNA)
RNA 1: GAGUUCUACAGUCCGACGAUCCCAACACGCUCUACACCUGGAAUUCUCGGGUGCCAA
RNA 2: UGGAGUGUGACAAUGGUGUUUG
DNA 1: GATCGTCGGACTGTAGAACTC
DNA 2: TTGGCACCCGAGAATTCCA
modifications: constant regions annealed to DNA blockers; guide miR-122 5' phosphate
B8: ATGTCCTA (ssRNA)
RNA 1: GAGUUCUACAGUCCGACGAUCCCAACAUGUCCUACACCUGGAAUUCUCGGGUGCCAA
RNA 2: UGGAGUGUGACAAUGGUGUUUG
DNA 1: GATCGTCGGACTGTAGAACTC
DNA 2: TTGGCACCCGAGAATTCCA
modifications: constant regions annealed to DNA blockers; guide miR-122 5' phosphate
B9: GCGCTCTA (ssRNA)
RNA 1: GAGUUCUACAGUCCGACGAUCCCAACGCGCUCUACACCUGGAAUUCUCGGGUGCCAA
RNA 2: UGGAGUGUGACAAUGGUGUUUG
DNA 1: GATCGTCGGACTGTAGAACTC
DNA 2: TTGGCACCCGAGAATTCCA
modifications: constant regions annealed to DNA blockers; guide miR-122 5' phosphate
B10: GTATTCCG (ssRNA)
RNA 1: GAGUUCUACAGUCCGACGAUCCCAACGUAUUCCGCACCUGGAAUUCUCGGGUGCCAA
RNA 2: UGGAGUGUGACAAUGGUGUUUG
DNA 1: GATCGTCGGACTGTAGAACTC
DNA 2: TTGGCACCCGAGAATTCCA
modifications: constant regions annealed to DNA blockers; guide miR-122 5' phosphate
B11: GCGCCCTA (ssRNA)
RNA 1: GAGUUCUACAGUCCGACGAUCCCAACGCGCCCUACACCUGGAAUUCUCGGGUGCCAA
RNA 2: UGGAGUGUGACAAUGGUGUUUG
DNA 1: GATCGTCGGACTGTAGAACTC
DNA 2: TTGGCACCCGAGAATTCCA
modifications: constant regions annealed to DNA blockers; guide miR-122 5' phosphate

AGO2 T357M, sequence (Q9UKV8 whole entry T357M/S387D/S824A/S828D/S831D/S834A): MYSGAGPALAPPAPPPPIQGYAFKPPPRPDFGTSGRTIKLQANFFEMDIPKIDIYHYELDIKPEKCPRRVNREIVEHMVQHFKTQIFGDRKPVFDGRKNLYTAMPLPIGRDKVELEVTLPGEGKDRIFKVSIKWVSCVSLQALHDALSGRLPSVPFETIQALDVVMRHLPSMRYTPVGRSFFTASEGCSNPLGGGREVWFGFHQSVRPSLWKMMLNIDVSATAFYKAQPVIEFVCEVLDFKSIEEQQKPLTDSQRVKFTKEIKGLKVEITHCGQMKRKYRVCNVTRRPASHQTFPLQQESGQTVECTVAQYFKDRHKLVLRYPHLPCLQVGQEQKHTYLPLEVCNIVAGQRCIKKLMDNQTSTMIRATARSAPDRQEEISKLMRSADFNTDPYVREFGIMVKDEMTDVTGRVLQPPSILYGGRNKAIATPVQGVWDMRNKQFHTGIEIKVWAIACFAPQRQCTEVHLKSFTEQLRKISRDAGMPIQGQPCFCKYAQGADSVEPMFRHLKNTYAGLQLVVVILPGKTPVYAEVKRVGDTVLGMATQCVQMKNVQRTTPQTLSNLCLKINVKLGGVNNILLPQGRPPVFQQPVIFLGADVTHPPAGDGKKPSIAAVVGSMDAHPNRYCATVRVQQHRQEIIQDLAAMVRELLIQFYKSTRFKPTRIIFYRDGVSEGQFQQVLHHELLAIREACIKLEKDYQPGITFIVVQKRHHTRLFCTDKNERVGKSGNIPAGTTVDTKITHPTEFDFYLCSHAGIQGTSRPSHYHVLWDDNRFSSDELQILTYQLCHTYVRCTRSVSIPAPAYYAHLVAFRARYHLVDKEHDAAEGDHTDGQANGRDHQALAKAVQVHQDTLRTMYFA
AGO2 F182del, sequence (Q9UKV8 other isoform, or with tags, fused parts or gaps S387D;S824A;S828D;S831D;S834A;del182-182): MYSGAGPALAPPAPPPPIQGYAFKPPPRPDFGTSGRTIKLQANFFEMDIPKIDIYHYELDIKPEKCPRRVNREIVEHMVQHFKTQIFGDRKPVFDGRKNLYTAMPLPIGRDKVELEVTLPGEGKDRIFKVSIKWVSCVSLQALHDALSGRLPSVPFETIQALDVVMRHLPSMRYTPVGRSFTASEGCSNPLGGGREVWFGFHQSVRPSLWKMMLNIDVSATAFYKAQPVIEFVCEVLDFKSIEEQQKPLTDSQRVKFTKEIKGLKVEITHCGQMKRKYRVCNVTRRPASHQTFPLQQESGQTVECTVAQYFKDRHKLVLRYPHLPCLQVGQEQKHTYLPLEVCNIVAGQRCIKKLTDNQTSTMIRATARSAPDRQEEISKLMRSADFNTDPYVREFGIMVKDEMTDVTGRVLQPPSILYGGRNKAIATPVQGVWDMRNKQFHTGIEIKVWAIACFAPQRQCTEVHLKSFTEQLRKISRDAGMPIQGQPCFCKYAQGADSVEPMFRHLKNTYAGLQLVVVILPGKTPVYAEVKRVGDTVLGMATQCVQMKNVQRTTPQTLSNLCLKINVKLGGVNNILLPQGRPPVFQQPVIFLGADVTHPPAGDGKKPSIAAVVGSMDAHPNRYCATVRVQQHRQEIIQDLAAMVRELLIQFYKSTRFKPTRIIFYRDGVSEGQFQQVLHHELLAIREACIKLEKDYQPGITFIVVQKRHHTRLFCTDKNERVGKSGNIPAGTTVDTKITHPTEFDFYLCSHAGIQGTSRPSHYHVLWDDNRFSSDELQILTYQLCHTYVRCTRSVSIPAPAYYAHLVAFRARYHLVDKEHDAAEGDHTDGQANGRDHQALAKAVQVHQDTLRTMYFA

The target of the first assay is AGO2 L192P (Homo sapiens, UniProt Q9UKV8 1-859, L192P;S387D;S824A;S828D;S831D;S834A). Kind of assay: RNA Bind-n-Seq (nitrocellulose filter binding and sequencing); miR-122 guide loaded in AGO2; 60 min incubation; 30 mM Tris pH 8.0, 100 mM potassium acetate, 2 mM magnesium acetate, 0.5 mM TCEP, 0.005% NP-40, 0.01 mg/ml yeast tRNA; 3 nM AGO2-miR-122, 100 nM RNA library; 60; high values mean tight binding. To be noted: protein: recombinant; tags: His6 (N-terminal, pFastBac HTA). In a few lines: (§1)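 Fold enrichment is each target's read fraction divided by its read fraction in the input library. Sf9 insect cells expressed His-tagged AGO2 from baculovirus; the protein was loaded with a synthetic guide RNA and purified by Ni-NTA and a biotinylated capture oligo. The bound RNA was extracted, reverse-transcribed, barcode-amplified and sequenced on Illumina.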
AGO2 L192P, sequence (Q9UKV8 whole entry L192P/S387D/S824A/S828D/S831D/S834A): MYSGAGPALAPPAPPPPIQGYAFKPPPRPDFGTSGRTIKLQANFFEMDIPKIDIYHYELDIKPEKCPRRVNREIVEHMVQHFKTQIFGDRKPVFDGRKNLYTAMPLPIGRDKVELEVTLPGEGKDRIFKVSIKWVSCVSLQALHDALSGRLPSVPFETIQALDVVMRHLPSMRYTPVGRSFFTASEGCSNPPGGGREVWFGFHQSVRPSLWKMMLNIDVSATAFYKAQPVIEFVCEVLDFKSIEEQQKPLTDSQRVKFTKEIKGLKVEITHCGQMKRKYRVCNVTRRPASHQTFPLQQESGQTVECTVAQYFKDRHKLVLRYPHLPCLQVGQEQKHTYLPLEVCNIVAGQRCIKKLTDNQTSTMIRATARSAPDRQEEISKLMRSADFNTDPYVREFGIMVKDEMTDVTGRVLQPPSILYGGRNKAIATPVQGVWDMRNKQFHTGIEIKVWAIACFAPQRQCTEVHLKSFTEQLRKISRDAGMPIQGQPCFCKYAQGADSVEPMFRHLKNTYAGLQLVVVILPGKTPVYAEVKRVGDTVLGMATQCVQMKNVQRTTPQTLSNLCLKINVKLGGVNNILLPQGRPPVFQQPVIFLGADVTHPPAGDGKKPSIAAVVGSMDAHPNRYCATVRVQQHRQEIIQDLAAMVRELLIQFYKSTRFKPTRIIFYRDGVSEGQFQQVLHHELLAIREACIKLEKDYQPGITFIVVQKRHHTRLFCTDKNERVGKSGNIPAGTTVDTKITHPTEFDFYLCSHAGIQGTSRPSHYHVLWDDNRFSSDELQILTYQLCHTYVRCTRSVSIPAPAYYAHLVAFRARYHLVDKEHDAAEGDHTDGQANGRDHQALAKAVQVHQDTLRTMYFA
Turning to B1, the binding signal was 0.477 fold enrichment over input.

Take B2: the binding signal is 0.493 fold enrichment over input.

Regarding B3, the binding signal is 0.45 fold enrichment over input.

As for B4, the binding signal is 0.453 fold enrichment over input.

With B5, the binding signal is 0.382 fold enrichment over input.

With B6, the binding signal is 0.456 fold enrichment over input.

For the molecule B7, the binding signal is 0.429 fold enrichment over input.

B8: the binding signal is 0.506 fold enrichment over input.

Consider B9, for which the binding signal was 0.459 fold enrichment over input.

For the molecule B10, the binding signal was 0.43 fold enrichment over input.

Turning to B11, the binding signal is 0.492 fold enrichment over input.

In the next assay the target is AGO2 A367P (Homo sapiens, UniProt Q9UKV8 1-859, A367P;S387D;S824A;S828D;S831D;S834A). The description is as above. To be noted: protein: recombinant; tags: His6 (N-terminal, pFastBac HTA). In a few lines: as §1
AGO2 A367P, sequence (Q9UKV8 whole entry A367P/S387D/S824A/S828D/S831D/S834A): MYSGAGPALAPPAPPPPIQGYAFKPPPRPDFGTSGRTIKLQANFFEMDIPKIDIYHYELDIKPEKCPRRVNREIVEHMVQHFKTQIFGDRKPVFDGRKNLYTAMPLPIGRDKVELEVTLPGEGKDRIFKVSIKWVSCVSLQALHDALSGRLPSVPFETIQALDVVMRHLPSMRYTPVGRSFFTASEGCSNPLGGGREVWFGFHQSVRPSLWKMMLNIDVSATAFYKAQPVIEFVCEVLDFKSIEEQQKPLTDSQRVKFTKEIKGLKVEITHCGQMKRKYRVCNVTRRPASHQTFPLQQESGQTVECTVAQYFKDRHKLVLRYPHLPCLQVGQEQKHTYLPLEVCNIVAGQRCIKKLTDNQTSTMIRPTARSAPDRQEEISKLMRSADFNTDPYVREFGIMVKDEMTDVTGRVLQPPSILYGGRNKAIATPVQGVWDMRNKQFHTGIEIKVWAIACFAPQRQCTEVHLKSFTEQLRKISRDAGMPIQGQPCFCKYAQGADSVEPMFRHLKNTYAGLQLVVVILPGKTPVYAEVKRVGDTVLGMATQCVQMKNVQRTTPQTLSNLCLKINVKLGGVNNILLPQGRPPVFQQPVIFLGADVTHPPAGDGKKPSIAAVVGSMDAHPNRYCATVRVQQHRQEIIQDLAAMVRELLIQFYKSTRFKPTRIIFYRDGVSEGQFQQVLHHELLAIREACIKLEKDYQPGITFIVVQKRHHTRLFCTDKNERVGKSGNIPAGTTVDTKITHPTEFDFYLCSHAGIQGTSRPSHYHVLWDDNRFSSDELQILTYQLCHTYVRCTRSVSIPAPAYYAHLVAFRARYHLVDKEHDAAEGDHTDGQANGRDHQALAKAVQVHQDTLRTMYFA
Consider B1, for which the binding signal was 0.187 fold enrichment over input.

With B2, the binding signal was 0.221 fold enrichment over input.

B3: the binding signal is 0.181 fold enrichment over input.

B4: the binding signal is 0.18 fold enrichment over input.

As to B5, the binding signal is 0.156 fold enrichment over input.

In the case of B6, the binding signal is 0.179 fold enrichment over input.

As to B7, the binding signal was 0.173 fold enrichment over input.

As for B8, the binding signal was 0.238 fold enrichment over input.

For the molecule B9, the binding signal was 0.19 fold enrichment over input.

Consider B10, for which the binding signal was 0.158 fold enrichment over input.

Consider B11, for which the binding signal was 0.195 fold enrichment over input.

The target in a further assay is AGO2 T357M (Homo sapiens, UniProt Q9UKV8 1-859, T357M;S387D;S824A;S828D;S831D;S834A). The assay is described as above. The conditions noted are these: protein: recombinant; tags: His6 (N-terminal, pFastBac HTA). In a few lines:
as §1
On to B1, for which the binding signal is 0.592 fold enrichment over input.

On to B2, for which the binding signal was 0.625 fold enrichment over input.

Regarding B3, the binding signal is 0.63 fold enrichment over input.

Regarding B4, the binding signal is 0.631 fold enrichment over input.

Turning to B5, the binding signal was 0.428 fold enrichment over input.

B6: the binding signal is 0.593 fold enrichment over input.

Regarding B7, the binding signal was 0.54 fold enrichment over input.

For B8, the binding signal is 0.592 fold enrichment over input.

Regarding B9, the binding signal is 0.635 fold enrichment over input.

In the case of B10, the binding signal was 0.624 fold enrichment over input.

As to B11, the binding signal is 0.721 fold enrichment over input.

Another assay deals with AGO2 F182del (Homo sapiens, UniProt Q9UKV8 1-859, S387D;S824A;S828D;S831D;S834A;del182-182). The assay is described as above. The conditions noted are these: protein: recombinant; tags: His6 (N-terminal, pFastBac HTA). A digest of the protocol:
as §1
B1: the binding signal was 0.161 fold enrichment over input.

Take B2: the binding signal was 0.246 fold enrichment over input.

As for B5, the binding signal is 0.178 fold enrichment over input.

B8: the binding signal was 0.262 fold enrichment over input.
